The record followed here is PubChem BioAssay (Tox21).

Structures are written as SMILES. Results filed as inconclusive are left out. A number with no mark means an inactive call. Activity calls are given as the source filed them. Unless noted, calls come from the whole dose curve.
% is set by controls: 0 for no effect and ±100 for the full control effect.
Note: nearly all actives have a fitted effect of over 30% in size.

Sequence of Progesterone receptor (Homo sapiens) (P06401 whole entry, looked up): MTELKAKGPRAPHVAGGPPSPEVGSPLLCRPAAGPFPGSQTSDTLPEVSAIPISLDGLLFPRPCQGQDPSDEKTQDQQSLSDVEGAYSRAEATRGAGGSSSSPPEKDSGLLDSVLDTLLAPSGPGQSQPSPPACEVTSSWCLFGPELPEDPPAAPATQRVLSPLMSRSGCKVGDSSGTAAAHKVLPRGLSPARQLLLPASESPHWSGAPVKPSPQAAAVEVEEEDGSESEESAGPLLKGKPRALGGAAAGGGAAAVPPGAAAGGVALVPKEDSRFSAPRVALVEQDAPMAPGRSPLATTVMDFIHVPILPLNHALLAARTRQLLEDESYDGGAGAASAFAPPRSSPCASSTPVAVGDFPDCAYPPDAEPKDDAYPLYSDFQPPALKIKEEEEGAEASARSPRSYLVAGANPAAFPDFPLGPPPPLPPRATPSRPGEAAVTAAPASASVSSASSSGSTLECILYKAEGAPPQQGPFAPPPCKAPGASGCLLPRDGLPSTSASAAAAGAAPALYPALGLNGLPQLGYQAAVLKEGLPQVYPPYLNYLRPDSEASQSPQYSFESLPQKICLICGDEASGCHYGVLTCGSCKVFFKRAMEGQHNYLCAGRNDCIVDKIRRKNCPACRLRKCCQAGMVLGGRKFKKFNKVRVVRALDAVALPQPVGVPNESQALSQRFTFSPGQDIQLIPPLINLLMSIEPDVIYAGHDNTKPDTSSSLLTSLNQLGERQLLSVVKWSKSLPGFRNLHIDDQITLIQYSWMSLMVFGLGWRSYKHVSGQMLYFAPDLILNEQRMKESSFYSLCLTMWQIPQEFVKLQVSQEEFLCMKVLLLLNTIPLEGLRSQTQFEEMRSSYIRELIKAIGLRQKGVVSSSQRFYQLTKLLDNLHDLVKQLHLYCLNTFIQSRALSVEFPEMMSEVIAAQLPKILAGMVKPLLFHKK

Test system in one assay: not listed separately
Nature of the assay: qHTS assay to identify small molecule agonists of the estrogen receptor alpha (ER-alpha) signaling pathway in the presence of an antagonist - cell viability counter screen (AID 1259386; active = well fitted cell-killing curve with a large enough effect in the repeat runs;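 note: cells exposed to compounds for 22 h at 37 °C before the viability read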; note: potency is the fitted concentration of half-maximal effect). Conditions: VM7Luc4E2 viability, CellTiter-Fluor fluorescence, 22 h; series mostly up to 92.4 µM; activity change, negative = cytotoxicity: at the top concentration. The gist of the method: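 The test measures whether compounds kill ER-alpha reporter cells (VM7Luc4E2) under antagonist co-treatment (ICI-182,780, 10.0nM). Fluorescence from CellTiter-Fluor is read after a 22hr exposure.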
Background: In qHTS, concentration-response curves come from the screen itself.
`CC(C)C[C@H](NC(=O)[C@H](Cc1ccccc1)NC(=O)c1cnccn1)B(O)O`: the Potency was 0.841 µM (active).
Consider `CC(C)(C(=O)O)c1ccc(C(O)CCCN2CCC(C(O)(c3ccccc3)c3ccccc3)CC2)cc1` (stereo not given), for which the “activity change, negative = cytotoxicity” value was 0.554% [at 42.5 µM].
On the same count and under the same terms, the same measure for `CCCc1ccc(OC)cc1`: 1.42%; for `O=Cc1ccc([N+](=O)[O-])cc1`: -2.13%; for `O=C1CCCN1CCO`: -10.6%.
As to `O=C(Cl)c1ccc(F)c(Cl)c1`, the “activity change, negative = cytotoxicity” value is 4.61%.
Same read-out and setting: with `Nc1cccc2c(=O)[nH][nH]c(=O)c12` the figure was -3.12%.
Still for that read-out and setting: the same measure for `CCC(C(=O)O)c1ccc(N2Cc3ccccc3C2=O)cc1` (stereo not given): 4.46% [at 42.5 µM]; for `O=C(C1CCCCC1)N1CC(=O)N2CCCc3ccccc3C2C1` (stereo not given): -1.14% [at 42.5 µM]; for `N#CCCCC(C#N)CCC#N` (stereo not given): -4.09%.
On the same count and under the same terms, the same measure for `O=C(O)c1cccc(C(=O)O)c1C(=O)O`: 4.59%; for `CCCCCO`: 0.161%; for `O=C(OCCN1CCOCC1)c1cccnc1Nc1cccc(C(F)(F)F)c1`: 3.11% [at 42.5 µM].
In the case of `C[C@H](N)C(=O)N[C@@H](C)C(=O)NC1[C@H]2CN(c3nc4c(cc3F)c(=O)c(C(=O)O)cn4-c3ccc(F)cc3F)C[C@@H]12` (stereo not given in full), the “activity change, negative = cytotoxicity” value is 0.69% [at 42.5 µM].
On to `CS(C)=O`, for which the “activity change, negative = cytotoxicity” value was -0.283%.
Take `CC(CCl)OC(C)CCl` (stereo not given): the “activity change, negative = cytotoxicity” value was 2.29%.
Still for that read-out and setting: the same measure for `O=c1[nH][nH]c2ccccc12`: 7.61%.

In a further assay the target is Progesterone receptor (Homo sapiens) (UniProt P06401). The assay can be described thus: qHTS assay to identify small molecule agonists of the progesterone receptor (PR) signaling pathway (AID 1346784). The following applies: PR-UAS-bla HEK293T, beta-lactamase FRET ratio, 16 h; series mostly up to 92.4 µM; activation: at the top concentration. The gist of the method:
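PR-UAS-bla HEK 293T cells carrying a UAS-driven beta-lactamase reporter were seeded in medium with 2% charcoal-stripped FBS, preincubated 6 hr at 37C, then exposed to compounds in DMSO for 16 hr; agonism was read by LiveBLAzer B/G FRET fluorescence.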
On to `Nc1nc(Cl)nc2c1ncn2[C@H]1C[C@H](O)[C@@H](CO)O1`, for which the “activation” value is -9.71%.
Consider `Cc1cc(SC2=C(O)C[C@@](CCc3ccc(N)cc3)(C(C)C)OC2=O)c(C(C)(C)C)cc1CO`, for which the “activation” value is -5.06%.
Turning to `CCCCOC(=O)CC#N`, the “activation” value was -0.237%.
The same measure, in the same setting: with `CC(C)=CCCC(C)C=O` (stereo not given) the figure was -0.623%.
In the case of `CCC(C)CCCC(C)(C)O` (stereo not given), the “activation” value is -0.823%.
As for `CC1(COc2ccc(CC3SC(=O)NC3=O)cc2)CCCCC1` (stereo not given), the “activation” value is 6.96% [at 42.5 µM].
The same measure, in the same setting: the same measure for `CC(C)C/C=C(\C=O)c1ccccc1`: -0.0421%.
Same read-out and setting: the same measure for `CC/C=C\CCO`: 0.239%.
Still for that read-out and setting: with `CCCCCCCCCCCCCCCCN` the figure was -1.87% [at 42.5 µM].
As for `O=C(OCCCCCOC(=O)c1ccccc1)c1ccccc1`, the “activation” value was -0.99%.
Same read-out and setting: the same measure for `C=CC(C)CCC=C(C)C` (stereo not given): -1.25%.
The same measure, in the same setting: with `O=[N+]([O-])c1cccc(I)c1` the figure was -0.165%; with `CC(CC(C#N)(c1ccccc1)C(C)C)N(C)C` (stereo not given), 0.453% [at 42.5 µM].
Regarding `Nc1ccc(-c2ccc(F)cc2)cc1`, the “activation” value was 1.17%.
Turning to `CCCC(=O)OCCC(C)C`, the “activation” value is -1.6%.
On the same count and under the same terms, the same measure for `CCc1ccc2c(c1)C(=O)c1ccccc1C2=O`: -0.434%; for `COC(=O)Cc1cccc2ccccc12`: 0%.
The same measure, in the same setting: the same measure for `CC(C)C[C@H](NC(=O)[C@H](Cc1ccccc1)NC(=O)c1cnccn1)B(O)O`: -11.2% [at 42.5 µM]; for `CC(C)(C(=O)O)c1ccc(C(O)CCCN2CCC(C(O)(c3ccccc3)c3ccccc3)CC2)cc1` (stereo not given): 0.95% [at 42.5 µM]; for `CCCc1ccc(OC)cc1`: 0.617%.
Consider `O=Cc1ccc([N+](=O)[O-])cc1`, for which the “activation” value is -0.434%.
Same read-out and setting: the same measure for `O=C1CCCN1CCO`: -3.39%; for `O=C(Cl)c1ccc(F)c(Cl)c1`: -0.119%; for `O=C(O)CCc1nc2ccccc2[nH]1`: 2.54% [at 42.5 µM].
On the same count and under the same terms, the same measure for `CCC(C(=O)O)c1ccc(N2Cc3ccccc3C2=O)cc1` (stereo not given): -0.367% [at 42.5 µM].
Still for that read-out and setting: the same measure for `O=C(C1CCCCC1)N1CC(=O)N2CCCc3ccccc3C2C1` (stereo not given): -2.51% [at 42.5 µM].
As for `N#CCCCC(C#N)CCC#N` (stereo not given), the “activation” value was -2.29%.
As to `CCCCCO`, the “activation” value is 0.524%.
Still for that read-out and setting: the same measure for `O=C(OCCN1CCOCC1)c1cccnc1Nc1cccc(C(F)(F)F)c1`: 10.9% [at 42.5 µM].
In the case of `C[C@H](N)C(=O)N[C@@H](C)C(=O)NC1[C@H]2CN(c3nc4c(cc3F)c(=O)c(C(=O)O)cn4-c3ccc(F)cc3F)C[C@@H]12` (stereo not given in full), the “activation” value was 7.64% [at 42.5 µM].
Regarding `CS(C)=O`, the “activation” value is -1.82%.
Still for that read-out and setting: the same measure for `CC(CCl)OC(C)CCl` (stereo not given): 0.328%; for `O=c1[nH][nH]c2ccccc12`: -2.85%.
